Measured values taken from PubChem BioAssay.
Active and inactive are the calls of the source.

How the values were obtained:
[1] = system: Human papillomavirus type 1a protein E7 (residues 44-93); test: HPV1a E7 fragment binders on microarrays, primary screen, biochemical, small-molecule microarray, residues 44-93, 635 nm fluorescence (AID 1108); details: small-molecule microarray binding, fluorescence 635 nm; higher = more signal;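 also: E7 fragment applied at 1 µg/mL in TBST for 1 h at 4 C; score combines spot fluorescence with its signal to noise ratio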
[2] = modulators of HCV replicon luciferase signal, primary screen, HCV replication inhibitor project, Huh7 cells, luciferase reporter (AID 1109); details: 48 h, higher = more signal;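 also: huh7 hepatoma cells harbouring a luciferase neomycin HCV replicon reporter; luciferase luminescence as measure of HCV replicon replication; test concentration not given here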
[3] = biological target: Left-right determination factor 2 (Homo sapiens) (UniProt O00292); test: LEFTY2 binders on small-molecule microarrays, primary screen, biochemical, small-molecule microarray, 635 nm fluorescence scan (AID 1110); details: LEFTY2 binding, higher = more signal
[4] = biological target: Calmodulin-1 (Homo sapiens) (UniProt P0DP23); test: CALM1 binders on microarrays, EGTA buffer, profiling panel, biochemical, small-molecule microarray, Cy5-labelled CALM1 (AID 1111); details: Cy5-CALM1 binding fluorescence, higher = more signal;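 also: labelled calmodulin applied in Tris saline Tween buffer holding calcium plus EGTA and DTT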
[5] = biological target: Calmodulin-1 (Homo sapiens) (UniProt P0DP23); test: calcium-bound CALM1 binders on microarrays, profiling panel, artefact control for SMM control-protein annotation, biochemical, small-molecule microarray, Cy5-labelled CALM1, plus calcium (AID 1112); details: Cy5-CALM1 binding fluorescence, higher = more signal;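 also: score merges spot fluorescence with signal to noise from triplicate slides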
[6] = small-molecule microarray binders of probe aWnt5a, primary screen, biochemical, biotinylated probe, 635/667 nm fluorescence (AID 1113); details: higher = more signal;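 also: score merges 667 nm fluorescence intensity with signal-to-noise per printed feature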
[7] = small-molecule microarray binders of probe aShh, primary screen, biochemical, biotinylated probe, 635/667 nm fluorescence (AID 1114); details: higher = more signal;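 also: probe is biotin-labelled aShh protein from a stem cell growth factor screen; measures binding of labelled protein to compounds printed on the slide; score merges feature fluorescence at 667 nm with signal-to-noise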
[8] = small-molecule microarray binders of probe aNog, primary screen, biochemical, biotinylated probe, 635/667 nm fluorescence (AID 1115); details: higher = more signal;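 also: probe is biotinylated aNog protein used at 0.15 µg/mL for 1 h at 4 C; z-score combines 667 nm fluorescence of each spot with its signal to noise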
[9] = biological target: Torsin-1A-interacting protein 1 (Homo sapiens) (UniProt Q5JTV8); test: LAP1 binders from COS7 cell lysate, primary screen, small-molecule microarray, 635/667 nm fluorescence (AID 1116); details: COS7-hLAP1 lysate binding, 635 nm fluorescence, higher = more signal
[10] = biological target: Alpha-bungarotoxin (Bungarus multicinctus) (UniProt P60615); test: alpha-bungarotoxin binders on microarray, profiling panel, artefact control for SMM control protein annotation, biochemical, small-molecule microarray, Alexa647 label, 635/667 nm fluorescence (AID 1117); details: alpha-BTX-A647 binding fluorescence, higher = more signal
Albumin (Bos taurus) = Albumin (Bos taurus) (UniProt P02769); test: bovine serum albumin binders on microarray, profiling panel, artefact control for SMM control protein annotation, biochemical, small-molecule microarray, Alexa647 label, 635/667 nm fluorescence (AID 1118); details: BSA-A647 binding, fluorescence 635 nm, higher = more signal;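 also: score merges 667 nm emission intensity and signal-to-noise per printed compound spot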
[11] = small-molecule microarray binders of probe aXIP, primary screen, biochemical, NeuroSMM set, 635/667 nm fluorescence (AID 1119); details: higher = more signal, called active from +8 up or from −8 down;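 also: probe is the protein aXip251-270 applied at 1 µg/mL to compound-printed slides; binding of probe to printed compounds measured as 667 nm fluorescence plus signal to noise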
[12] = small-molecule binders of probe aNOTCH3, primary screen, biochemical, small-molecule microarray, 635/667 nm fluorescence (AID 1120); details: higher = more signal;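 also: probe is a biotin-tagged antibody raised against NOTCH3 rather than NOTCH3 protein; score merges spot fluorescence near 667 nm with spot signal to noise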
[13] = small-molecule binders of probe aNOTCH2, primary screen, biochemical, small-molecule microarray, 635/667 nm fluorescence (AID 1121); details: higher = more signal;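 also: score merges feature fluorescence read at 667 nm with its signal to noise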
[14] = biological target: Carbonic anhydrase 2 (Homo sapiens) (UniProt P00918); test: CAII small-molecule binders, profiling panel, biochemical, small-molecule microarray, Alexa647-labelled CAII (AID 1122); details: CAII-A647 binding fluorescence, higher = more signal
[15] = COS7 lysate on small-molecule microarray, probe aHis, 635 nm (AID 1123); details: COS7 cell lysate, fluorescence, higher = more signal;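 also: z-score combines 667nm fluorescence intensity with signal-to-noise per printed compound spot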
[16] = compound binding in COS7 lysate, probe aLAP1, primary screen, cell lysate, small-molecule microarray (AID 1124); details: probe aLAP1, fluorescence, higher = more signal;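 also: lysate comes from COS7 cells expressing LAP1 and is applied at 0.3 µg/mL; score merges spot fluorescence near 667 nm with signal-to-noise over triplicate slides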
Sam68 (KHDRBS1) = test: Sam68 small-molecule binders, primary screen, biochemical, small-molecule microarray, 635 nm fluorescence (AID 1125); details: small-molecule microarray binding, higher = more signal;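 also: score merges 667 nm channel intensity with signal to noise over triplicate slides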
[17] = system: Chordin-like protein 2 (CHRDL2); test: CHRDL2 small-molecule binders, primary screen, biochemical, small-molecule microarray, 635 nm fluorescence (AID 1126); details: small-molecule microarray binding, fluorescence 635 nm; higher = more signal;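 also: printed compound slides probed with Chrdl2 protein at 4 µg/mL for 1 h at 4 C; score merges 667 nm emission intensity with signal to noise over three replicate slides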
[18] = biological target: Concanavalin-A (Canavalia ensiformis) (UniProt P02866); test: ConA small-molecule binders, primary screen, artefact control for SMM control protein annotation, biochemical, small-molecule microarray, Alexa647 label, 635 nm (AID 1127); details: ConA-A647 binding fluorescence, higher = more signal;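 also: z combines 667 nm emission intensity with signal-to-noise across three replicate slides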
Chain of Concanavalin-A (Canavalia ensiformis) (P02866 whole entry, looked up): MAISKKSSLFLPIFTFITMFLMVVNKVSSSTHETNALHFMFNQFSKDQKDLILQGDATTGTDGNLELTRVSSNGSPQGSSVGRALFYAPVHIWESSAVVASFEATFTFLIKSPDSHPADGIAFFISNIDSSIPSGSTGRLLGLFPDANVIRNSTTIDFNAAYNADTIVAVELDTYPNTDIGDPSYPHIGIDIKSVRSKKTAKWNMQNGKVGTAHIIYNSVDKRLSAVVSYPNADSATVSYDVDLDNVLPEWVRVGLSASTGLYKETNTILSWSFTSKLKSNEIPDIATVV

Chain of Left-right determination factor 2 (Homo sapiens) (O00292 whole entry, looked up): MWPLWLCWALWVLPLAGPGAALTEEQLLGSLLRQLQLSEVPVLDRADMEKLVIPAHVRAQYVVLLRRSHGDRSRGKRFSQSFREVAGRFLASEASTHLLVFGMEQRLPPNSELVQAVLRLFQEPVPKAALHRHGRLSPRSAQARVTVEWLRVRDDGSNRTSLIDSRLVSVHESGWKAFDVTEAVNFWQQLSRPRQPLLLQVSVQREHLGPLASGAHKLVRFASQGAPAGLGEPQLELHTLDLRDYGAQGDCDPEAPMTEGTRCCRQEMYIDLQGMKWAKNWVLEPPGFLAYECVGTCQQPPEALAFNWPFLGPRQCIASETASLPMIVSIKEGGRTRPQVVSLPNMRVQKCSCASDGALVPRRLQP
Chain of Alpha-bungarotoxin (Bungarus multicinctus) (P60615 whole entry, looked up): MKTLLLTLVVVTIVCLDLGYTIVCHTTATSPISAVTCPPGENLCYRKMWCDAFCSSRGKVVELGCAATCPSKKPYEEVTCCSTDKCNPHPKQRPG
Chain of Torsin-1A-interacting protein 1 (Homo sapiens) (Q5JTV8 whole entry, looked up): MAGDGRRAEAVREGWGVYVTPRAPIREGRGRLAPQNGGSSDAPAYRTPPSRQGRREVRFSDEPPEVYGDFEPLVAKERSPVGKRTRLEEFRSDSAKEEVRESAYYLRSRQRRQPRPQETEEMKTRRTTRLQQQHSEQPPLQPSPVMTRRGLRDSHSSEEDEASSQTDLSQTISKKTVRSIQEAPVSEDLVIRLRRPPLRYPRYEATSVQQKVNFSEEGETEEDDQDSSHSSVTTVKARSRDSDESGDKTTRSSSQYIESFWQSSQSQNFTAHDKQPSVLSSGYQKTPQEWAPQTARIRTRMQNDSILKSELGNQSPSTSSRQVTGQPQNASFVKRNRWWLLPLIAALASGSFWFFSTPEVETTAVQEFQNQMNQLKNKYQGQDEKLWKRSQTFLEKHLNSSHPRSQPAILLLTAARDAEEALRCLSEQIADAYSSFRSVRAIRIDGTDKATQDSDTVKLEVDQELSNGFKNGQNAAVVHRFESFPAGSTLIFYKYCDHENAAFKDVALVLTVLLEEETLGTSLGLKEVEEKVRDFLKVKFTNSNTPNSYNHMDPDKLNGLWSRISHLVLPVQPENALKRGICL
Chain of Albumin (Bos taurus) (P02769 whole entry, looked up): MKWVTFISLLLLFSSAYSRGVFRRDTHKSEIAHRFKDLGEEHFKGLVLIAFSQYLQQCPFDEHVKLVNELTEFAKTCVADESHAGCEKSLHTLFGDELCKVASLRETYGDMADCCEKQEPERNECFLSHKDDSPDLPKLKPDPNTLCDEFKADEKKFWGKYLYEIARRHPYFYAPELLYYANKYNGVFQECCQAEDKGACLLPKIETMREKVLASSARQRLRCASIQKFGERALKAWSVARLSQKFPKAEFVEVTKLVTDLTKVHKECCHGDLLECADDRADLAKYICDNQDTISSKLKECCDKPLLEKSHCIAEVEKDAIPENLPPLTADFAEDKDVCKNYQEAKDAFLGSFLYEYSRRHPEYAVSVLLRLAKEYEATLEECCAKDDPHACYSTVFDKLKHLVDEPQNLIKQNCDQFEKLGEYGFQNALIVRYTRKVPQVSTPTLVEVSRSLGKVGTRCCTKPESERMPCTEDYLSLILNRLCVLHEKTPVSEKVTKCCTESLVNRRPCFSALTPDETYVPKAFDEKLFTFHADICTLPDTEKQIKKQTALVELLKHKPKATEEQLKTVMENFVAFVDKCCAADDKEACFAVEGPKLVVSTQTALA

SMILES	composite z-score [1]	z-score [2]	composite z-score [3]	composite z-score [4]	composite z-score [5]	composite z-score [6]	composite z-score [7]	composite z-score [8]	composite z-score [9]	composite z-score [10]	composite z-score (Albumin (Bos taurus))	composite Z-score [11]	composite z-score [12]	composite z-score [13]	composite z-score [14]	composite z-score [15]	composite z-score [16]	composite z-score (Sam68 (KHDRBS1))	composite z-score [17]	composite z-score [18]
C=C(COC)C(=O)CC[C@@H](OC(=O)c1ccccc1-c1ccccc1C(=O)O)c1ccc(CO)o1	0.512	-4.48	1.01	1.63	0.417	-0.256	-0.34	-0.251	0.709	0.206	-0.651	0.082 (inactive)	-0.154	-0.0817	0.309	1.77	0.447	0.504	1.24	0.865
COCC1=C([C@H](O)CCc2ccccc2)[C@H](CO)[C@@H]2C(=O)N(Cc3ccccc3)C(=O)[C@@H]2C1	-0.0325	-0.711	0.435	-0.519	-0.465	-0.0194	-0.214	-0.139	0.167	0.206	-0.103	0.0653 (inactive)	-0.0456	-0.129	-0.0186	0.0949	-0.102	-0.0322	0.422	0.0998
COc1ccc([Si](C)(C)[C@@H]2[C@@H](CCO)O[C@]3(C(=O)N(Cc4cccc(N(C=O)c5ccccc5)c4)c4ccccc43)[C@H]2C)cc1	-0.179	-4.85	-0.223	1.13	1.09	-0.176	0.0611	-0.0002	0.494	0.956	0.492	0.492 (inactive)	-0.0328	-0.0876	0.457	0.46	-0.206	1.32	-0.179	1.1
CCOC(=O)N1C(c2ccc(OCCCO)cc2)=NC(C(=O)OC)N1C(=O)OCC (stereo not given)	1.38	-3.72	0.537	1.25	0.127	-0.0685	-0.279	0.0036	0.935	0.439	0.878	-0.363 (inactive)	0.183	-0.0326	0.733	1.73	0.626	1.18	-0.105	1.09
CC(C)[C@H]1COC(=O)N1C(=O)[C@H]1[C@@H](c2ccccc2)N(c2ccccc2)O[C@@H]1C	0.359	-0.383	0.729	0.35	-0.434	-0.1	-0.206	0.0373	0.15	0.107	0.15	1.77 (inactive)	0.0893	-0.125	-0.004	0.409	-0.066	0.618	0.827	0.609
O=C1O[C@@H](c2ccccc2)[C@@H](c2ccccc2)N2[C@@H](c3ccccc3OCCO)[C@]3(C(=O)Nc4ccc(C#CC5(O)CCCCCC5)cc43)[C@@H](C(=O)NC[C@H](O)c3ccccc3)[C@H]12	1.41	-3.23	-0.24	0.819	0.923	0.0912	0.681	1.86	0.0197	0.728	0.644	1.17 (inactive)	0.638	0.0062	0.244	2.29	0.146	1	-0.134	0.622
CC1(C)C(=O)C(c2ccccc2)=C2CN3C(=O)N(CCc4ccccc4)C(=O)C3(Cc3ccccc3)C=C21 (stereo not given)	1.03	-1.58	-0.0283	1.03	0.9	0.0633	0.375	0.578	-0.0882	1.68	0.775	0.274 (inactive)	0.351	0.121	0.644	1.16	-0.0857	0.516	-0.888	0.444
COC(=O)[C@@]1(Cc2ccc(F)cc2)[C@H]2c3cc(C(=O)N4CCCC4)n(CCc4ccc(OC)c(Br)c4)c3C[C@H]2CN1C(=O)c1ccccc1	0.543	-2.69	0.179	2.7	1.29	0.155	0.627	1.11	2.7	2.38	0.843	-0.61 (inactive)	0.591	0.323	0.599	3.26	0.987	1.33	-1.39	1.15
NC(=O)NCC#Cc1ccc2c(c1)[C@]1(C(=O)N2)[C@H](c2ccc(O)cc2)N2[C@H](c3ccccc3)[C@H](c3ccccc3)OC(=O)[C@H]2[C@@H]1C(=O)N1CCN(c2ncccn2)CC1	0.237	-0.762	0.158	0.301	0.476	-0.13	-0.349	0.789	0.811	0.772	0.317	1.24 (inactive)	0.191	-0.0048	0.396	1.64	0.32	-0.0586	-0.165	0.377
C=CCC(OC(C)=O)[C@@H]1[C@@H](N(Cc2cc3ccccc3o2)C(=O)c2ccc(C)cc2)c2cc(OCCCO)ccc2N1C(=O)c1ccc(-c2ccccc2)cc1 (stereo not given in full)	0.182	-1.67	0.36	-0.259	0.544	-0.0529	0.0141	-0.374	0.285	0.169	-0.0944	0.0882 (inactive)	0.102	-0.18	0.0677	0.263	-0.161	0.318	0.073	-0.0198
C=CC[C@@]1(C(N)=O)N=C(c2ccc(OCCCO)cc2)O[C@@H]1c1ccccc1N=[N+]=[N-]	-0.42	1.51	0.362	-0.151	-0.471	0.0825	-0.148	1.1	2.04	0.673	0.225	-0.56 (inactive)	0.116	0.468	0.555	1.64	1.82	0.934	1.16	0.126
CC(C)C(O)C1C=CC2C(=O)N(C)C(=O)C2N1N1CCCCC1 (stereo not given)	0.471	0.279	0.223	0.372	-0.387	-0.0462	0.0723	0.693	0.815	0.502	0.867	0.875 (inactive)	0.143	0.0994	0.773	2.2	0.111	0.832	0.117	0.657
